Assay outcomes: PubChem, several laboratories
CYP2C19 activ: human CYP2C19 activators, primary screen, biochemical, luminescence. 96,000 tested, under 10 active. activation factor at 5 µM. recombinant CYP2C19, luciferin-H EGE luminescence; stronger effect = higher value; 0 = fully inhibited enzyme, 1 = untreated enzyme;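 active = activation factor of at least 2 at 5 µM in the primary screen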;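 note: 0 = wells with 2.5 mM tranylcypromine and 1 = vehicle-only wells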
Target sequence (P33261 whole entry, looked up): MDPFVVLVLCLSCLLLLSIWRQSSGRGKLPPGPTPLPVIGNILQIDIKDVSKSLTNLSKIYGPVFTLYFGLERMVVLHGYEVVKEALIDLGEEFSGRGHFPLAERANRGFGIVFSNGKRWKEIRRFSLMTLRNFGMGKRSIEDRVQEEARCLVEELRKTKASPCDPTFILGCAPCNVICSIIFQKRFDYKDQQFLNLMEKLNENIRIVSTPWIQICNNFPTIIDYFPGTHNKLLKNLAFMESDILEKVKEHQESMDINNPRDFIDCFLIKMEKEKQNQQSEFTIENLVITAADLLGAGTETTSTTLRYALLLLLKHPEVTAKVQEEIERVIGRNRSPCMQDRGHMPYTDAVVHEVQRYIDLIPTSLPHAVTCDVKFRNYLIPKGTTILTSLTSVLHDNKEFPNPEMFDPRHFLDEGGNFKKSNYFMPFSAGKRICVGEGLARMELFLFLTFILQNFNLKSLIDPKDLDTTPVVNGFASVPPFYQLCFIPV
PostGolgi ctrl: growth inhibition of yeast control strain, primary screen, counter-screen for post-Golgi transport modulator project; 5% of 98,000 active; inhibition, % at 10 µM; AID 738, 2007; efflux-deficient yeast background strain, growth absorbance A615, 16 h
CYP2C9 inh: blockers of cytochrome P450 2C9 activity – biochemical, luminescence, ADME assay, primary screen | CYP2C9 Supersomes, luciferin-H conversion | inhibition, % at 5 µM | 20% of 96,000 active | AID 777, 2007;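 active = blocking of liver enzyme CYP2C9 beyond about 50% at 5 µM, limit read from the data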
CYP2C9 act: human CYP2C9 activators, primary screen, biochemical, luminescence; Cytochrome P450 2C9 (Homo sapiens), P11712; recombinant CYP2C9, luciferin-H conversion; stronger effect = higher value; factor 1 = untreated enzyme, 0 = blocked; activation factor at 5 µM; 1.4% of 96,000 active;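 active = activation factor of 2 or more for CYP2C9 at a 5 µM dose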;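 note: 0 = sulfaphenazole-blocked wells and 1 = vehicle-only wells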
CYP2C19 inh: blockers of cytochrome P450 2C19 activity – biochemical, luminescence, ADME assay, primary screen; P33261; 21% of 96,000 active; CYP2C19 Supersomes, luciferin-H EGE luminescence, 30 min; inhibition, % at 5 µM; AID 778, 2007;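 active = CYP2C19 inhibition above a set limit at 5 µM in the primary screen, cut at about 50% in these data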;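 note: plate controls were negative control wells for no effect and 2.5 mM tranylcypromine positive control for full effect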
PostGolgi yeast: phenotypic screen on post-Golgi transport, primary screen | post-Golgi transport phenotypic cell assay | inhibition, % at 10 µM | AID 739, 2007 | 0.9% of 98,000 active;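 note: yeast cells grown in 1536-well plates; yeast grown about 18 h at 30C before absorbance read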
Active calls of the source: *; . = not tested or not shown. An excerpt weighted towards active compounds, which were near 32% of everything screened. Cut-off read from the data, not from the text of the source, unless noted: active = inhibition above about 30%; inactive = the rest.

SMILES | CYP2C19 activ | PostGolgi ctrl | CYP2C9 inh | CYP2C9 act | CYP2C19 inh | PostGolgi yeast
COCCSc1nc2c(c(=O)[nH]c(=O)n2C)n1Cc1cccc(C)c1 | . | -7 | . | . | . | 1
Cc1ccnc(N2C(=O)OC(C)(C)C2(C)O)c1 (centres undefined) | 0.9 | 8 | 17 | 0.8 | 10 | 3
Cc1ccc(NC(=S)NNC(=O)c2ccccc2OC(F)F)cc1 | 0.8 | 11 | 56* | 0.4 | 23 | -1
COC(=O)CSc1nc(-c2ccccc2)c2c(c1C#N)CCCC2 | 0 | 7 | 69* | 0.3 | 97* | 1
CC(C)(C)NC(=O)Cn1c(=O)oc2ccc(Cl)cc21 | . | -8 | . | . | . | 1
CC(C)n1c(-c2ccc(N(C)C)cc2)nc2ccccc21 | 0.4 | 15 | 62* | 0.4 | 61* | 4
CC(C)(CO)NCc1ccccc1OCC(=O)Nc1ccccc1 | 0.9 | 32* | 0 | 1 | 6 | -7
CCC(=O)NCCc1cc2cc(C)c(C)cc2[nH]c1=O | 1.1 | 1 | -18 | 1.2 | -8 | 4
O=C(CCS(=O)(=O)c1ccc(Br)s1)N1CCc2ccccc21 | 0.8 | 10 | -48 | 1.5 | 24 | 6
Cc1cc(C(=O)OCC(=O)c2c(N)n(C)c(=O)n(C)c2=O)c(C)n1-c1ccccc1 | 0.9 | 17 | 36 | 0.6 | 14 | -5
O=C(O)Cn1c(O)c(C=Nc2ccccc2)sc1=S | 1 | -14 | -13 | 1.1 | 2 | -3
CCOC(=O)C1=C(NC(=S)NC(=O)c2ccccc2)c2ccccc2CC1C(C)C (centres undefined) | 0.6 | 14 | 77* | 0.2 | 41 | 14
Cc1oc(-c2ccccc2F)nc1CS(=O)(=O)CC(=O)N1CCN(c2ccccc2)CC1 | 0.4 | 37* | 65* | 0.4 | 60* | -5
CN(C)S(=O)(=O)c1cccc(C(=O)N(Cc2ccc(F)cc2)Cc2ccco2)c1 | 0.9 | 7 | 51* | 0.5 | 6 | -6
CCOC(=O)N1CCC(N2C(=O)c3ccc(C(=O)NCc4ccco4)cc3C2=O)CC1 | 0.8 | 7 | 29 | 0.7 | 16 | -1
CCOc1ccc(S(=O)(=O)NCCN2CCOCC2)c2ccccc12 | 0.2 | 7 | -24 | 1.2 | 76* | -14
CC(C)[C@H](NC(=O)OC(C)(C)C)c1nnc(SCc2cccc(F)c2)o1 | 1 | 4 | -2 | 1 | 5 | 1
CC1=CC(C)(C)N(C(=O)CN2C(=O)c3ccccc3C2=O)c2ccccc21 | 0.7 | 20 | 87* | 0.1 | 30 | -5
O=C(NCCC1=CCCCC1)C1CC(=O)N(C2CCCCCC2)C1 (centres undefined) | 0.5 | 21 | 57* | 0.4 | 52* | 2
Cc1ccc(CSc2sc(C(=O)c3ccccc3)c(N)c2C#N)cc1 | 0.7 | 2 | 61* | 0.4 | 31 | -5
O=S(=O)(c1ccc(C2=CSC3=NCCN23)cc1)N1CCOCC1 | 0.4 | 5 | 11 | 0.9 | 56* | -13
CN(CCOc1ccccc1)S(=O)(=O)c1ccc2oc3ccccc3c2c1 | 0.5 | 18 | -62 | 1.6 | 52* | -2
CC1Cc2ccccc2N1C(=O)CSc1nnnn1Cc1ccccc1 (centres undefined) | 0.1 | 12 | 84* | 0.2 | 90* | -3
CCc1nnc(NC(=O)c2ccc(S(=O)(=O)N(CC)Cc3ccccc3)cc2)o1 | 1 | 6 | 95* | 0 | 0 | 9
CCN(CC)S(=O)(=O)c1ccc2[nH]c(=O)[nH]c2c1 | 0.9 | 0 | -11 | 1.1 | 10 | 0
SMILES | CYP2C19 activ | PostGolgi ctrl | CYP2C9 inh | CYP2C9 act | CYP2C19 inh | PostGolgi yeast
COC(=O)CCCCCCCCC(=O)Nc1nc2ccccc2s1 | 0.4 | 3 | 82* | 0.2 | 63* | 1
CCC(C)NC(=O)c1c(C)cc(=O)oc1C (centres undefined) | 1.1 | -5 | -21 | 1.2 | -13 | -2
CC(C)C(NC(=O)COc1ccc2ccccc2c1)C(=O)N/N=C/C=C/c1ccccc1 (centres undefined) | 0.8 | -1 | 40 | 0.6 | 19 | -1
O=C(CSc1nc2ccccc2s1)CSc1nc2ccccc2s1 | 1 | 3 | 32 | 0.7 | -1 | -4
CCC12CN(S(=O)(=O)c3ccc(C)cc3)CC(CC)(CN(S(=O)(=O)c3ccc(C)cc3)C1)C2=O | 0.6 | -6 | 38 | 0.6 | 43 | 3
COc1cc(OC)c(C#N)c(S(=O)(=O)Cc2ccccc2)c1 | 0 | 6 | -44 | 1.4 | 96* | -11
Cc1nc(-c2cccnc2)sc1C(N)=O | 0.8 | 14 | -3 | 1 | 16 | 0
C=CCn1cc(-c2cccc(Cl)c2)cc(C#N)c1=O | 0.9 | 2 | 13 | 0.9 | 13 | -3
CCCn1nnc(NC(=O)c2cccc(OCc3ccccc3)c2)n1 | 0.5 | 11 | 61* | 0.4 | 47 | -6
CCOC(=O)c1cnc(Nc2nc3ccccc3o2)nc1C | 0.1 | -3 | 58* | 0.4 | 88* | 0
Nc1c(C(=O)N2CCOCC2)sc(=S)n1-c1ccccc1 | 1 | -2 | 5 | 1 | 2 | -6
N#C/C(=C/c1ccc(N2CCCC2)c([N+](=O)[O-])c1)c1nc2ccccc2[nH]1 | 0.3 | 2 | 58* | 0.4 | 73* | 4
CC1(C)CC(=O)CC(C)(C)N1OC(=O)c1ccncc1 | 0.3 | 3 | 52* | 0.5 | 67* | -2
COc1ccc(N2CCN(C(=O)CCn3nnc4ccccc43)CC2)cc1 | 0.8 | 18 | 4 | 1 | 21 | 7
CC(NC(=O)COC(=O)c1ccco1)c1ccccc1 (centres undefined) | 0.7 | 1 | -4 | 1 | 26 | -5
CC(C)NC(=O)CN1C(=O)NC(CCc2ccccc2)C1=O (centres undefined) | 0.9 | 7 | 6 | 0.9 | 12 | -1
COc1ccc(NC(=O)C23CCC(C2)C(C)(C)C3=O)cc1 (centres undefined) | 0.7 | 9 | 21 | 0.8 | 34 | 2
CC(C)(C)NC(=O)c1ccc(NC(=O)C2COc3ccccc3O2)cc1 (centres undefined) | 0.6 | 0 | 25 | 0.8 | 37 | 0
COC(=O)c1ccc(CSc2nnc3n(Cc4ccccc4OC)c(=O)c4ccccc4n23)o1 | 0.3 | . | 74* | 0.3 | 72* | .
CCCCN(CC)CCCNC(=O)C1c2ccccc2C(=O)N(C)C1c1cn(C)c2ccccc12 (centres undefined) | 0.9 | 8 | 24 | 0.8 | 9 | -5
CCn1c2c(c3cc(Br)ccc31)CCC/C2=N\O | 1.1 | 41* | -24 | 1.2 | -14 | 6
O=C(NCC(=O)N(Cc1cccs1)C(C(=O)NC1CCCC1)c1ccco1)c1cccs1 (centres undefined) | 0.1 | 24 | 89* | 0.1 | 87* | 2
Cc1ccc(NC2=NC(c3ccco3)n3c(nc(C)cc3=O)N2)c(C)c1 (centres undefined) | 0.8 | . | 33 | 0.7 | 22 | .
